High-throughput results from PubChem BioAssay.
In the library only some 2.1% were active in any assay of this set; here they are far more common.
TPT1 inh – blocks Candida albicans tRNA 2'-phosphotransferase | inhibition, % at 5 µM | 300,000 compounds, 0.81% hits | AID 1962 | recombinant caTPT1, FP RNA substrate dephosphorylation;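 active = inhibition above the mean of all tested compounds plus 3 SD, set per screening campaign, cut at about 24% in these data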;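 also: plate controls were DMSO alone for no effect and ferristatin control at 100 nM for full effect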
Myeloid diff 2 – myeloid differentiation induction | ER-HoxA9 myeloid progenitors, lysozyme-GFP differentiation, flow cytometry | calls only at 10 µM | 360,000 compounds, 1% hits | AID 624256;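 active = normalized GFP-positive differentiation at or above the plate's own cutoff, the solvent-only control mean plus 3 SD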;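 also: cells exposed to compound for four days before flow analysis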
HNF4A DNA FP – change in binding of human HNF4 alpha to DNA; P41235; HNF4a-FITC DNA binding, fluorescence polarization, 1 h; activity change, % at 10 µM; 360,000 compounds, 0.3% hits; in the data active = activity change above about 30%, passing the limit was not always enough
Rpn11 block – blocks the human proteasome subunit Rpn11; inhibition, % at 20 µM; human 26S proteasome, Ub4-pepOG fluorescence polarization; 20S core pre-blocked with epoxomicin; O00487; AID 588493; 360,000 compounds, 0.59% hits;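 active = inhibition at 20 µM, scaled to each plate's controls, above about 33%, limit read from the data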
Target sequence (O00487 whole entry, looked up): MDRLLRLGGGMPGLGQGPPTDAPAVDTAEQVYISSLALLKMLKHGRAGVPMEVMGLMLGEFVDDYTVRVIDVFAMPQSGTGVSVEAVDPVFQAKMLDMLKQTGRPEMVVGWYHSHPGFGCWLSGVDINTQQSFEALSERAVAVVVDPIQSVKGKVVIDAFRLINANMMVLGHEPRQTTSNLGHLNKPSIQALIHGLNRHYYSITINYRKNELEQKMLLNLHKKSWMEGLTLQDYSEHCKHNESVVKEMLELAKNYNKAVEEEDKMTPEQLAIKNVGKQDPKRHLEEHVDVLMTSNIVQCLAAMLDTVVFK
Myeloid diff – promotes myeloid progenitor differentiation; shares compounds with Myeloid diff 2; AID 651706; calls only; 2,300 compounds, 2% hits; ER-HoxA9 myeloid progenitors, GFP/Mac1 double-positive flow;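 active = share of green or green-and-red cells above 9 and 9% in run 1 or 4 and 3% in run 2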
GFP autofluor – counter-screen for myeloid differentiation promoters: compound fluorescence; shares compounds with Myeloid diff 2; ER-HoxA9 myeloid progenitors, no estrogen, GFP autofluorescence flow cytometry; vehicle wells 0%, positive control 100%; fluorescence response, % (concentration not given with the values); 2,300 compounds, 7.4% hits; AID 651707;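 active = over 5% cells positive for green fluorescent reporter, or over 2% positive for both it and APC stain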;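 also: range taken on the double positive population between DMSO and positive control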
An asterisk follows results filed as active; i = inactive; / = no result shown; + = active, no number.

SMILES	TPT1 inh	Myeloid diff 2	HNF4A DNA FP	Rpn11 block	Myeloid diff	GFP autofluor
CCN1CCSc2ccc(C(=O)NCc3cccc(Br)c3)cc21	-1	i	1	0	/	/
O=C(CN(Cc1ccccc1)S(=O)(=O)c1ccc(F)cc1)NCCC1=CCCCC1	-4	i	4	8	/	/
COc1ccc(-c2nc(-c3ccccn3)ncc2S(C)(=O)=O)cc1	3	i	-3	5	/	/
NS(=O)(=O)c1ccc(Nc2ncccc2[N+](=O)[O-])cc1	-2	+	0	-14	i	0
O=c1cc(CSc2nc3ccccc3c(=O)[nH]2)c2ccc(O)cc2o1	/	i	0	16	/	/
CC(=O)C1C(c2ccc(F)c(F)c2)NC(=O)NC1(O)C(F)(F)F (stereo not given)	-2	i	-3	6	i	0
Cc1cccc(NC(=O)Nc2cccnc2)c1C	/	i	5	5	/	/
CC(C)CNC(=O)c1ccccc1SCC(=O)NC12CC3CC(CC(C3)C1)C2	2	+	-3	-14	i	4
O=C(O)C1CCCCC1C(=O)Nc1cccc(C(=O)N2CCCCC2)c1 (stereo not given)	2	+	0	-4	i	2
Cc1ccc(S(=O)(=O)N(C)C)cc1NC(=S)NCCc1ccccn1	1	i	-3	-8	i	0
CN(C)c1ccc(NC(=O)CN2CCC(O)(c3ccccc3)CC2)cc1	3	i	-2	-5	i	0
C[C@@H]1CN([C@@H](C)CO)C(=O)CCCn2nncc2CO[C@@H]1CN(C)C(=O)Nc1cccc(Oc2ccccn2)c1	/	i	-5	-6	i	0
COc1ccc(NS(=O)(=O)c2cccc(C(=O)NNC(=O)CNC(=O)c3ccccc3)c2)cc1	-3	i	0	6	/	/
Cc1cc2cc(C(c3nnnn3CC3CCCO3)N3CCCc4ccccc43)c(=O)[nH]c2cc1C (stereo not given)	/	i	5	4	i	0
Cn1c(N=Nc2ccccc2)nc2ccccc21	-1	i	-4	-9	i	0
CN(C)C(=O)CCc1ccc2c3c([nH]c2c1)[C@]1(CCC2CCCC2)[C@@H](C(=O)N2CCOCC2)C[C@H](CC(=O)NC(C)(C)C)C(=O)N1CC3	/	i	0	5	/	/
Cc1ccc(-c2cc(C(F)(F)F)c(C#N)c(SCCC#N)n2)o1	1	i	7	14	i	0
Cc1nc2nc(-c3ccccc3)[nH]n2c(=O)c1C	0	i	2	2	i	0
CCOc1cc(C(=O)NCCCNC(=O)c2cc(OCC)c(OCC)c(OCC)c2)cc(OCC)c1OCC	2	i	-2	-6	/	/
Cn1c(=O)c2cc(S(=O)(=O)NCCC(=O)NCCC3=CCCCC3)ccc2n(C)c1=O	0	+	6	4	i	1
COc1ccc(OCC(=O)C2CC2)c(C#N)c1	0	i	-1	-7	/	/
CN(CC(=O)Nc1c(Cl)cccc1Cl)CC(=O)N1CCc2ccccc21	/	i	2	-10	/	/
CC(C)(C)OC(=O)N1CC2(CCCCC2)CC1Cc1ccc(C(F)(F)F)cc1 (stereo not given)	/	i	0	-6	i	0
Clc1ccc(Oc2nc(Oc3ccc(Cl)cc3)nc(N3CCOCC3)n2)cc1	2	+	6	-5	i	1
CCOC(=O)c1sc2nc(C)nc(SCC(=O)N(C)C3CCS(=O)(=O)C3)c2c1C (stereo not given)	8	i	6	15	/	/
SMILES	TPT1 inh	Myeloid diff 2	HNF4A DNA FP	Rpn11 block	Myeloid diff	GFP autofluor
O=C1COc2ccc(C(=O)/C=C/c3ccccc3)cc2N1	1	i	1	-11	i	0
COc1ccc(-c2nn(-c3ccccc3)cc2/C=C2/SC(=S)N(CCC(=O)O)C2=O)cc1	8	i	-3	17	/	/
CCc1cccc(NC(=O)c2cccc3c2C(=O)N(CC2CCCO2)C3)c1 (stereo not given)	0	i	-1	0	/	/
Cc1cc(=O)[nH]c(SCCOc2cccc(C(F)(F)F)c2)n1	-3	/	-2	-8	i	3
Cc1cccc(N2CCN(C(=O)c3ccc4c(c3)OCCO4)CC2)c1C	1	+	-2	-9	+	0
CC(C(=O)NCc1ccco1)n1cc([N+](=O)[O-])cn1 (stereo not given)	3	i	2	-11	/	/
N#CCC(=O)Nc1ccc(C(=O)OC(C(=O)Nc2cc(C(F)(F)F)ccc2Cl)c2ccccc2)cc1 (stereo not given)	3	+	9	31	i	1
NC1=Nc2cccc3cccc1c23	-1	i	4	11	/	/
